ALR H2O2 inh: inhibitors of human ALR sulfhydryl oxidase, primary screen, biochemical, H2O2 detection, HRP-luminol luminescence, single point. FAD-linked sulfhydryl oxidase ALR (Homo sapiens), P55789. purified ALR, DTT oxidation. inhibition, % (concentration not given with the values). 290,000 compounds, 3.8% hits. AID 485317, 2010;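 active means mean replicate inhibition above about 79%, with every replicate also reaching it, limit read from the data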
Target sequence (P55789 whole entry, looked up): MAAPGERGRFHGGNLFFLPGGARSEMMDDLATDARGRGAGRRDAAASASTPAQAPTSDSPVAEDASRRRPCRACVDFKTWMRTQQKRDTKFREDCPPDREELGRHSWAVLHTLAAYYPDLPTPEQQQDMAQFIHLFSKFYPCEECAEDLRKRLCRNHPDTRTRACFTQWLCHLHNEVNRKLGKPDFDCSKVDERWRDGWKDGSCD
NTR1 agonist: agonists of human NTR1, primary screen, imaging, U2OS cells, beta-arrestin-GFP, high content | NTR1-U2OS beta-arrestin-GFP spot imaging, agonist mode | activation, % at 20 µM | Neurotensin receptor type 1 (Homo sapiens), P30989 | 330,000 compounds, 0.17% hits;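 active means activation at or above 40% of the spot to cytoplasm intensity ratio, with at least 20 cells analyzed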;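 further: 0% = DMSO without peptide and 100% = 100 nM NTR1 peptide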
Target sequence (P30989 whole entry, looked up): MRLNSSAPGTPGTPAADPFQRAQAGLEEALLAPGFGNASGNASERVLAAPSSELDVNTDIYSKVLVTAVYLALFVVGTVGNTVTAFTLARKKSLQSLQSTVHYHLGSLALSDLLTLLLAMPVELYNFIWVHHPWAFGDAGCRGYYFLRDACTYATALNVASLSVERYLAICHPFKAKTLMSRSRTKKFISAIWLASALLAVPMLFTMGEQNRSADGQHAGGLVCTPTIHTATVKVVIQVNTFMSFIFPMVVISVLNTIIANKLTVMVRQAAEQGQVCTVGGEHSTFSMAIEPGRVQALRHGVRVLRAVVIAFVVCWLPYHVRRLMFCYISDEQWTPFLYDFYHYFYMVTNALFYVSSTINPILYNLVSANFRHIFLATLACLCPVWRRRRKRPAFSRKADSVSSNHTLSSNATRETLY
Cardio protect: cardioprotection against H2O2-induced cell death, primary screen, uHTS, H9c2 cells, ATPLite luminescence; H9c2 cardiomyocytes, H2O2 injury protection, 2 h; protection from H2O2 cell death, % at 20 µM; 360,000 compounds, 0.63% hits; AID 588492, 2011;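 active means compounds giving at least 50% protection of heart cells from peroxide-induced death in the single-dose screen, raw or plate-pattern-corrected value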;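 further: 0% = DMSO wells with peroxide and 100% = DMSO wells without peroxide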
SUMO HTRF inh: inhibitors of in vitro SUMOylation cascade, primary screen, biochemical, HTRF, uHTS; SUMO-conjugating enzyme UBC9 (Homo sapiens), P63279; HTRF SUMOylation assay, SAE1/SAE2 + UBC9; inhibition, % at 35 µM; 290,000 compounds, 0.36% hits; AID 2006, 2009; in the data active means inhibition above about 50%, passing the limit was not always enough
* hit, by the source's call; ? = inconclusive; . = no result shown. In the library only some 3.9% were active in any assay of this set; here they are far more common.

SMILES | ALR H2O2 inh | NTR1 agonist | Cardio protect | SUMO HTRF inh
CC1(C)CC(=O)C2=C(C1)N(Cc1cccnc1)C(=O)C2(NC(=O)c1ccc(F)cc1)C(F)(F)F (stereo not given) | . | 0 | -3 | 3
Cc1ccc(-c2oc3ccccc3c(=O)c2O)cc1 | -10 | 12 | 74* | 22
COc1cc(SC)ccc1C(=O)OCc1nc2ccsc2c(=O)[nH]1 | 6 | 1 | 8 | .
COc1ccc(CNc2nc3ccccc3n2C)c(O)c1 | . | -1 | -9 | 6
CCCCn1c(NC(=O)c2ccccc2)c(C#N)c2nc3ccccc3nc21 | . | . | -3 | 98*
O=C(Cc1ccc(N2CCNC2=O)cc1)N1CCCC(Nc2ccc(F)c(F)c2)C1 (stereo not given) | 20 | 1 | -2 | 12
CCN(CC)S(=O)(=O)c1cc(NC(=O)Cn2ncc(Cl)c(Cl)c2=O)ccc1C | 0 | 0 | -26 | 66*
O=[N+]([O-])c1cc(S(=O)(=O)O)cc([N+](=O)[O-])c1NN(c1ccccc1)c1ccccc1 | 99* | 0 | -6 | 4
Cc1ccc(C)c(CN2C(=O)COc3ccc(C(=O)c4ccccc4C(=O)O)cc32)c1 | 2 | 10 | -7 | -15
COc1cccc(-c2nc(CS(=O)(=O)CC(=O)NC3CCCCC3C)c(C)o2)c1 (stereo not given) | 93* | 1 | -3 | 20
CC(OC(=O)Cc1n[nH]c(=O)c2ccccc12)C(=O)Nc1cccc([N+](=O)[O-])c1 (stereo not given) | -7 | 0 | 58* | 1
CN(c1ccccc1)c1ccc(/C=C/[N+](=O)[O-])cc1 | . | . | -19 | -4
Cc1ccccc1NC(=S)Nc1cccc2cnccc12 | . | -1 | -15 | 97*
COC(C/C=C\[C@@H](O)[C@@H](C)OCc1ccccc1)OC | 14 | 2 | 4 | .
CCN1CCN(Cc2ccc(NC(=O)Nc3ccc(SC)cc3)cc2)CC1 | 96* | -1 | 8 | 2
CC(C)(C)NC(=O)NC(=O)CSc1n[nH]c(-c2ccccc2Br)n1 | 96* | 2 | -4 | 9
CN(C)c1ccc(C(=O)N2CCCC(N3CCN(Cc4ccc5c(c4)OCO5)CC3)C2)cc1 (stereo not given) | 97* | -1 | 1 | 5
CC1C(=O)NN=C1C(=O)N/N=C\c1ccc(O)cc1O (stereo not given) | 98* | 1 | 6 | 89*
CCOc1ccc2[nH]c(=O)c(CN(CCO)C(c3nnnn3C3CCCCC3)C(C)C)cc2c1 (stereo not given) | . | . | 103* | 35
CS(=O)(=O)c1ccc(Sc2nc3ccccc3[nH]2)c([N+](=O)[O-])c1 | -43 | 1 | 1 | -6
CCOC(=O)c1sc2nc3c(SCCC#N)cc(C(=O)c4cc(F)ccc4O)cn3c(=O)c2c1C | -2 | 1 | 6 | 29
CCOc1cccc(/C=N/Nc2nc(N3CCCC3)nc(N3CCCC3)n2)c1O | -13 | 14 | 29 | 22
NC(=O)C1CCN(C(=O)c2ccc(CS(=O)(=O)c3c(Cl)cccc3Cl)o2)CC1 | -14 | 1 | 1 | 2
CC(=O)Nc1ccc2c(c1)C(C)(C)C(C)N2C (stereo not given) | 99* | -2 | . | 20
COc1ccc(N2CCN(C(CNC(=O)c3ccc4c(c3)OCO4)c3ccco3)CC2)cc1 (stereo not given) | 57 | 1 | -2 | -4
SMILES | ALR H2O2 inh | NTR1 agonist | Cardio protect | SUMO HTRF inh
COc1ccc(OC)c(/C=C/c2ccc3cccc(O)c3n2)c1 | -1 | 8 | 61* | 16
COc1cc(-c2cc3nc(NCCc4ccc(S(N)(=O)=O)cc4)ccn3n2)cc(OC)c1OC | . | . | 86* | .
CCCn1nc([N+](=O)[O-])c(C(C#N)c2nc3ccccc3s2)c(Cl)c1=O (stereo not given) | 97* | 11 | -18 | 21
Cc1cc(SC#N)cc(C)c1NC(=O)CCl | ? | 3 | -9 | -9
COC(=O)c1oc2c(c1C)C(=O)CCC2 | 2 | 2 | 9 | 18
COc1ccc(/C=N/NC(=O)c2ccn[nH]2)cc1CSc1ccccn1 | 99* | 1 | 5 | 4
CCN(CC)c1ccc(NC(=O)c2cnc3ccccn3c2=O)c(C)c1 | 99* | 22 | -9 | -4
CCOC(=O)c1c(C)[nH]c(C)c1S(=O)(=O)N(C)CC(=O)N1CCN(c2ccc(OC)cc2)CC1 | 25 | 1 | 0 | -7
CSCC[C@H](NC(=O)OC(C)(C)C)C(=O)N/N=C/c1cccc2cccnc12 | -7 | -1 | 52* | -2
O=C(CCSc1ccc(Cl)cc1)N1CCCCCC1 | -1 | -2 | -3 | -2
c1ccc(-c2ccc3ccccc3n2)cc1 | 2 | -2 | -5 | .
CSc1nc(O)c(Nc2cccc(Cl)c2)c(=O)[nH]1 | 89* | -1 | 1 | 14
COCCn1nnnc1CN(Cc1cccnc1)Cc1cc2cc(OC)ccc2[nH]c1=O | . | . | 41 | 17
C=CCC(C(=O)Oc1c(C(C)(C)C)cc(C)cc1C(C)(C)C)c1ccccc1 (stereo not given) | -7 | 1 | -4 | .
O=[N+]([O-])c1ccc(-c2cn(-c3ccccc3F)c(=S)[nH]2)cc1 | 84* | 2 | -2 | 2
CCOC(=O)c1c(NC(=O)CSc2nnnn2C)sc(C(=O)N(C)C)c1C | -14 | 2 | 1 | 6
COc1ccc(NC(=O)CSc2nccn2Cc2ccco2)cc1 | 99* | 1 | -5 | 7
CN(CC(=O)N1CCOCC1)C(=O)CSc1nc2ccccc2s1 | 0 | 0 | 10 | -3
CC(=O)Nc1ccc(OC(=O)CC2SC(=O)NC2=O)cc1 (stereo not given) | -13 | 0 | 1 | -2
O=C(c1ccccc1)N1CCN(c2ccc(NCc3ccc4c(c3)OCO4)cc2)CC1 | 89* | 7 | -8 | -2
NC(=O)c1nsc(C(=O)N(c2cccc(F)c2)C(C(=O)NC2CCCC2)c2ccc(O)cc2)c1N (stereo not given) | 50 | 4 | 20 | 1
O=C(/C=C/c1cccc([N+](=O)[O-])c1)NCCN1C(=O)S/C(=C\c2ccc(F)cc2)C1=O | -3 | 0 | -17 | 4
COc1ccccc1N1CCN(C(=O)CCS(=O)(=O)c2ccc3c(c2)oc(=O)n3C)CC1 | 88* | 1 | -1 | 3
CN1CCN(c2nc3c(c(=O)[nH]c(=O)n3C)n2Cc2ccccc2)CC1 | -10 | -1 | 5 | -12
Nc1c(C(=O)N2CCOCC2)sc(=S)n1-c1ccccc1 | 93* | 2 | -3 | -6
SMILES | ALR H2O2 inh | NTR1 agonist | Cardio protect | SUMO HTRF inh
COc1cccc(C(NC(C)=O)c2nc(-c3cccc4cccnc34)cs2)c1 (stereo not given) | . | . | 7 | .
COc1cccc(CSc2nc3ccncc3[nH]2)c1 | 0 | 0 | -19 | 1
O=C(Cn1c(SCc2ccccc2)nc2ccccc21)N1CCOCC1 | -15 | -1 | 7 | 24
O=[N+]([O-])c1cccc(CN2C[C@@]34C=C[C@@H](C[C@@H]3S2(=O)=O)O4)c1 | 96* | -2 | 0 | 8
COc1cc(/C=C/C(=O)OCC(=O)Nc2cccc(F)c2)ccc1O | . | 1 | -4 | .
COc1ccc(/C=C/c2nc3cc(-c4ccccc4)ccc3o2)cc1O | -3 | 9 | 3 | -10
Cc1sc2nc3ccc(NCc4ccco4)nn3c(=O)c2c1C | . | 2 | 22 | 56*
COc1ccc(C(c2c[nH]c3ccccc23)c2c[nH]c3ccccc23)cc1O | 88* | 8 | 4 | -32
N#Cc1c(NC(=O)CN2CCOCC2)oc(-c2ccccc2)c1-c1ccccc1 | 99* | 2 | 5 | 14
